Compounds with a hit are over-represented: about 17% of the library has one in this group of screens.
HT1080NT lethal: kills 2HG-producing HT-1080-NT fibrosarcoma cells. HT-1080-NT fibrosarcoma viability, CellTiter-Glo ATP luminescence, 48 h. 1.6% of 360,000 active. Potency, µM (series often up to 46.1 µM), without a hit: at the top dose activity, negative = less viability, most hits filed as cytotoxic. AID 686970;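 further: NT is the 2HG producing partner of a matched IDH1 knockdown line; 0% = DMSO-treated cells and -100% = media-only wells without cells; nearly all actives have a fitted effect of over 55% in size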
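Viability of the 2HG-overproducing fibrosarcoma line after 48 hours of compound exposure at 37 degrees C was determined by luminescence with CellTiter-Glo, and concentration-effect curves were then fitted and categorized.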
HepG2 viability: HepG2 cytotoxicity, counter-screen for TGF-b inhibitors; AID 588856; HepG2 CAGA-GFP viability, ATP luminescence, 18 h; Potency, µM (series often up to 46.1 µM), for inactives: top-dose activity change, negative = cytotoxicity, actives largely listed as cytotoxic; 0.76% of 410,000 active
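CellTiter-Glo luminescence gave cytotoxicity after 18 hours at 37 degrees C. The cells were HepG2 CAGA-GFP in 1% FBS DMEM, stimulated with 500 pg/mL TGF-beta after compound addition. %Activity was normalised to no-cell wells (complete cell-killing) and DMSO (no toxicity), and curves were fitted and classified.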
DT40 TDP1 no CPT: qHTS for Inhibitors of human tyrosyl-DNA phosphodiesterase 1 (TDP1): qHTS in cells in absence of CPT | DT40 Tdp1-/- hTDP1 cells, no CPT, ATP luminescence, 48 h | Potency, µM (series often up to 46.2 µM), inactives show top-dose activity change, negative = growth inhibition, most hits filed as inhibitors | 15% of 420,000 active; further: on the % scale 0 is the no-effect control and ±100 the full control effect; nearly all actives have a fitted effect of over 55% in size
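Readout: luminescence from CellTiter-Glo after 30 min in the dark at RT. Cells: DT40 Tdp1-/- with stable hTDP1, 400/well. Exposure: compounds alone, ≥48 hr, 37 °C.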
HT1080 IDH1KD tx: kills HT-1080 cells with IDH1 knockdown | HT-1080 IDH1 knockdown viability, ATP luminescence, 48 h | Potency, µM (series often up to 46.1 µM), for the others: at the highest dose activity, negative = toxicity, actives largely listed as cytotoxic | 2% of 360,000 active | AID 686971;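 further: 0% = DMSO wells and -100% = cell-free medium wells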
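Assay cells: HT-1080 with IDH1 knockdown, 750 per well, RPMI/5% FBS. Exposure: 48 h at 37 °C following 2 h pre-incubation. Read: CellTiter-Glo luminescence; fitted concentration-response, curve class assigned.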
TGFb SMAD3 inh: TGF-b pathway inhibition | AID 588855 | Potency, µM (top dose mostly 46.1 µM), inactives show at the highest dose activity, negative = inhibition, most hits filed as inhibitors | HepG2 CAGA-GFP TGF-b/SMAD3 reporter, GFP fluorescence, 18 h; TGF-beta stimulated, 500 pg/mL final | 1.2% of 410,000 active; further: on the % scale 0 is the no-effect control and ±100 the full control effect; nearly all actives have a fitted effect of over 65% in size
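Using HEPG2 CAGA-GFP reporter cells at 1000 cells/well, we pinned test compounds, stimulated with recombinant TGF-beta (500 pg/mL final) and measured total well GFP after 18 h.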
TDP1 cell CPT: growth inhibition of DT40 Tdp1-/-;hTDP1 cells with camptothecin (screen for TDP1 inhibitors); chicken DT40 Tdp1-/-;hTDP1 cells + 20 nM CPT, ATP luminescence, 48 h; Potency, µM (series often up to 46.2 µM), inactives show top-dose activity change, negative = growth inhibition, actives largely listed as inhibitors; 12% of 420,000 active; AID 686979; further: on the % scale 0 is the no-effect control and ±100 the full control effect; nearly all actives have a fitted effect of over 55% in size
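Cell growth measured by CellTiter-Glo luminescence after a minimum 48 h, 37 C compound exposure with 20 nM CPT in Tdp1-knockout DT40 cells stably expressing hTDP1, seeded 400/well; qHTS titration format.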
* hit, by the source's call; ? = inconclusive; . = not tested or not shown. The call rests on the fitted dose curve; in most records, active means well fitted curve in the direction sought with a large enough effect; inconclusive means small, poorly fitted or top-dose-only effect, or another doubt; inactive means no such curve, though single readings can be large; an effect the other way counts as inactive or inconclusive. Potency means the concentration at half of the fitted maximal effect.

SMILES	HT1080NT lethal	HepG2 viability	DT40 TDP1 no CPT	HT1080 IDH1KD tx	TGFb SMAD3 inh	TDP1 cell CPT
Nc1[nH]c(C(=O)c2ccccc2)c(-c2ccc(Cl)cc2Cl)c1C(=O)c1ccc(Cl)c(Cl)c1	2%	.	?	0%	.	18µM*
Cc1cccc2cc(/C=N/NC(=O)c3ccncc3)c(Cl)nc12	8%	-8%	15%	3%	-7%	-3%
CCOC(=O)[C@]12CCC=C1N(Cc1cccc3ccccc13)C(=O)[C@H](CC(=O)NCCCOC)C2	11%	.	15µM*	-1%	.	18µM*
CN1CCCC2(CCN(S(=O)(=O)c3ccccc3)CC2)C1	.	.	11%	.	.	-6%
COCCn1c(C)cc(C2=NNC(=Nc3ccccc3)SC2)c1C	-4%	-7%	16µM*	-2%	-6%	22µM*
CC1=NOC(=O)/C1=C\c1ccc(-c2ccccc2Br)o1	-10%	-109%	5.8µM*	?	?	6.5µM*
COC(=O)c1ccccc1NC(=O)CSc1nc2ccsc2c(=O)n1CCCCC(=O)O	-1%	-8%	-23%	-3%	-1%	-28%
COCCNc1oc(/C=C/c2cccc(OC)c2)nc1S(=O)(=O)c1ccccc1	-2%	-20%	?	-6%	-16%	?
CCCc1cc(-c2n[nH]c(=S)n2CC(C)C)cs1	-14%	-41%	21µM*	-9%	-25%	?
CN(Cc1ccc(Cl)c(Cl)c1)C(=O)C1=CC=CN2CCS(=O)(=O)N=C12	-2%	-20%	-23%	-15%	-10%	-22%
COc1ccc(CNC(=O)C2CCCN(S(=O)(=O)c3ccc4c(c3)C(C)(C)C(=O)N4C)C2)cc1 (configuration not stated)	1%	-22%	?	2%	2%	-14%
C=C(C)Cn1c(SCC(=O)c2ccc(Br)cc2)nc2sc3c(c2c1=O)CCCC3	.	5%	0%	.	2%	5%
COC(=O)c1c(-c2cccnc2)csc1NC(=O)c1ccc2c(c1)OCO2	-7%	-5%	23µM*	11%	2%	?
O=c1c(-c2ccccc2)nc2cnc(N3CCOCC3)nc2n1Cc1cccs1	.	.	-10%	.	.	?
Cc1nn(Cc2ccc(Cl)cc2)c(=O)n1N(C)c1ncc(C(F)(F)F)cc1Cl	-21%	1%	21µM*	-19%	0%	21µM*
CCCNc1ccc(C(=O)OCC)cc1[N+](=O)[O-]	5%	5%	-23%	13%	6%	-9%
CCCCNC(=O)C[C@@H]1C[C@@]2(C(=O)OCC)CCC=C2N(Cc2ccc(Cl)cc2Cl)C1=O	?	.	16µM*	?	.	?
COc1ccc2ccccc2c1CNC(C)c1ccccc1 (configuration not stated)	-27%	-30%	10µM*	?	4%	7.3µM*
CCCS(=O)(=O)NC(=O)C1(C)CCN(C(=O)Cc2cccc3ccccc23)C1 (configuration not stated)	?	0%	-8%	8%	2%	-4%
Cc1noc(/C=C/c2ccccc2F)c1S(=O)(=O)N1CCC(C(=O)Nc2ccc(C#N)cc2)CC1	.	-43%	8.2µM*	.	4.5µM*	12µM*
Cc1ccc(CSC2=NCCN2C(=O)c2ccco2)cc1	2%	0%	-23%	5%	9%	-3%
CCc1nnc(SC(CC)C(=O)NCCOC)c2cc3occc3n12 (configuration not stated)	.	-13%	?	.	?	?
O=C(/C=C/c1ccccc1[N+](=O)[O-])c1ccccc1Br	?	0%	8.2µM*	21µM*	?	21µM*
COc1ccc2c(c1)NC(c1ccc(OCC(C)C)cc1)=NC(c1ccncc1)=N2	.	-8%	?	.	15%	?

Screening results (PubChem BioAssay)
